{
  "source": "PubChem BioAssay",
  "data": [
    {"experiment": "inhibitors of PAF-induced NFkB signaling in CF airway cells, dose response, cell-based, uHTS hits, panel, cytotoxicity readout (AID 624344)", "conditions": "CF bronchial epithelial cells, PAF-induced NFkB reporter inhibition, with PAF, run 1; at 79 µM (top of the series)", "units": {"inhibition": "%"}, "values": [
      {"compound": "C=CC[C@@H](CC/C=C/C=C/CC/C=C\\[C@@H]1CSC([C@@H]2C[C@@H]2C)=N1)OC", "inhibition": 91.9},
      {"compound": "COc1ccc(Oc2cc(NC(=O)c3nn(C)cc3[N+](=O)[O-])cc([N+](=O)[O-])c2)cc1", "inhibition": 113},
      {"compound": "NC(=Nc1ccccc1)NN=Cc1c[nH]c2ccccc12", "inhibition": 94.3},
      {"compound": "COc1cc(C2c3cc4c(cc3CC3COC(=O)C32)OCO4)cc(OC)c1O", "note": "(configuration not stated)", "inhibition": -31.2},
      {"compound": "C=C1C(C)C2C(Cc3ccccc3)NC(=O)C23OC(=O)/C=C/C(O)CCCC(C)C/C=C/C3C1O", "note": "(configuration not stated)", "inhibition": 104},
      {"compound": "C=C1C(=O)OC2CC3(C)OC3CCC(C)=CC(OC(C)=O)C12", "note": "(configuration not stated)", "inhibition": 93.9},
      {"compound": "N#CC1c2ccccc2-n2nncc2CN1Cc1cc(Cl)cc(Cl)c1", "note": "(configuration not stated)", "inhibition": 91.8},
      {"compound": "Cc1c(C(=O)c2cccc3ccccc23)c2cccc3c2n1[C@H](CN1CCOCC1)CO3", "inhibition": 104},
      {"compound": "COc1ccc(C(c2nnnn2-c2ccc(OC)cc2)N2CCC(n3c(=O)[nH]c4ccccc43)CC2)cc1", "note": "(configuration not stated)", "inhibition": 98.8},
      {"compound": "COc1cc(C2c3cc4c(c(O)c3CC3COC(=O)C32)OCO4)cc(OC)c1OC", "note": "(configuration not stated)", "inhibition": 110},
      {"compound": "COc1ccc(C[C@H]2NC[C@H](O)[C@H]2OC(C)=O)cc1", "inhibition": 114},
      {"compound": "COc1ccc(-n2nnnc2C(CCSC)N2CCC(n3c(=O)[nH]c4ccccc43)CC2)cc1", "note": "(configuration not stated)", "inhibition": 97.9},
      {"compound": "COc1ccc2c(c1)[nH]c1c(C)nccc12", "inhibition": 113},
      {"compound": "O=c1[nH]c2ccccc2n1C1CCN(C(c2cccc3ccccc23)c2nnnn2Cc2ccccc2)CC1", "note": "(configuration not stated)", "inhibition": 103},
      {"compound": "COc1ccc(-n2nnnc2C(CCc2ccccc2)N2CCC(n3c(=O)[nH]c4ccccc43)CC2)cc1", "note": "(configuration not stated)", "inhibition": 103},
      {"compound": "O=c1[nH]c2ccccc2n1C1CCN(C(c2cc3ccccc3o2)c2nnnn2-c2ccc3c(c2)OCCO3)CC1", "note": "(configuration not stated)", "inhibition": 103},
      {"compound": "COc1cc2c(c(OC)c1OC)-c1ccc(O)cc1C(NC(C)=O)CC2", "note": "(configuration not stated)", "inhibition": -101},
      {"compound": "C[C@H]1C[C@@H](C)C(=O)[C@@H]([C@H](O)CC2CC(=O)NC(=O)C2)C1", "inhibition": 107},
      {"compound": "COc1ccc(-n2nnnc2C(c2cccs2)N2CCC(n3c(=O)[nH]c4ccccc43)CC2)cc1", "note": "(configuration not stated)", "inhibition": 102},
      {"compound": "COc1ccc(-n2nnnc2C(c2cccc(OC)c2OC)N2CCC(n3c(=O)[nH]c4ccccc43)CC2)cc1", "note": "(configuration not stated)", "inhibition": 99.3},
      {"compound": "NC(=O)c1c(Br)n(C2OC(CO)C(O)C2O)c2ncnc(N)c12", "note": "(configuration not stated)", "inhibition": 106},
      {"compound": "N#Cc1c(Br)n(C2OC(CO)C(O)C2O)c2ncnc(N)c12", "note": "(configuration not stated)", "inhibition": 106}
    ]}
  ]
}
